Vif-APOBEC3G blk: inhibitors of Vif-APOBEC3G interaction; Q9HC16; HeLa A3G-eYFP + Vif (tagged APOBEC3G with the HIV-1 protein that degrades it), YFP fluorescence, overnight; Potency, µM (series often up to 46.1 µM), for the others: at the top dose activity, negative = active, actives largely listed as inhibitors; actives 0.076% (n = 410,000); also: potency is read from the fitted curve at half-maximal effect; % is scaled to controls: 0 for no effect and ±100 for the full control effect; nearly all actives have a fitted effect of over 60% in size
Target sequence (Q9HC16 whole entry, looked up): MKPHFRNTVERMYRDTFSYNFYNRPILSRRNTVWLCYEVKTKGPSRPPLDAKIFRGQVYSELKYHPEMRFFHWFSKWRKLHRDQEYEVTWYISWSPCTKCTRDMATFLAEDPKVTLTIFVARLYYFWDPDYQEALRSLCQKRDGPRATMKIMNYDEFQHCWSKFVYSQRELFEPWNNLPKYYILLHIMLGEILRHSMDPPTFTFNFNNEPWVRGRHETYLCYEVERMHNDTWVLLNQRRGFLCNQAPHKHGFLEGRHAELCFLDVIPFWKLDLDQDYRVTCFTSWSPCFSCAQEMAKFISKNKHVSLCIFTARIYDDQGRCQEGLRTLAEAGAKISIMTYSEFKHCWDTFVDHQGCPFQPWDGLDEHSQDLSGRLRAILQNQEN
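HeLa cells stably expressing Vif and C-terminally eYFP-tagged A3G, seeded overnight at 37 deg C, then exposed to compound by pintool overnight at 37 deg C. Rise in yellow fluorescence (Ex 488/Em 500-530, Acumen) marks blocked Vif-driven A3G degradation.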
IL1B secr inh: inhibitors of inflammasome signaling (IL-1 beta secretion); THP-1 LPS/ATP IL-1B secretion, AlphaLISA, 16 h; stronger effect = lower value; activity change, % at 57.5 µM; actives 4.7% (n = 360,000); in the data active = activity change below about -50%; inconclusive = mostly about -30% to -49%; also: % is scaled to controls: 0 for no effect and ±100 for the full control effect
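Secreted IL-1B measured by AlphaLISA bead assay after 16 h compound exposure of THP-1 cells; compounds (final up to 57.5 uM) added 1 h before LPS (250 ng/mL) and ATP (1.25 mM) stimulation; lower signal means less secretion.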
MCF10A rerep: inducers of DNA re-replication in MCF 10A breast cells; MCF 10A DNA re-replication, Hoechst nuclear intensity, 48 h; Potency, µM (doses to about 46.1 µM), for the others: at the highest dose activity, positive = re-replication, actives largely listed as activators; actives 2.9% (n = 350,000); AID 624296; also: potency is read from the fitted curve at half-maximal effect; % of control where 0% means no effect; nearly all actives have a fitted effect of over 50% in size
Giardia kill: kills Giardia lamblia | Giardia lamblia trophozoite viability | activity change, % at 7.66 µM, hits read low | actives 0.15% (n = 340,000); in the data active = activity change below about -80%; inconclusive = between about -30% and that limit;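 also: parasites exposed to compound for two days anaerobically before the ATP read; % is scaled to controls: 0 for no effect and ±100 for the full control effect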
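Trophozoites 100 cells/well + cpd; 48 hrs, 37 deg C, anaerobic. ATPLite 1-Step added, 15-30 min RT, luminescence read (ATP-based viability).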
SW480 rerep: inducers of DNA re-replication in SW480 colon cancer cells | SW480 DNA re-replication, Hoechst DNA content imaging, 48 h | actives 1.8% (n = 340,000) | Potency, µM (highest dose often 46.1 µM), for the others: at the top dose re-replication activation, hits mostly activators | AID 624297; also: potency is read from the fitted curve at half-maximal effect; % of control where 0% means no effect; nearly all actives have a fitted effect of over 55% in size
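Hoechst fluorescence of nuclei (405 nm excitation, 500-530 nm emission) measured by plate-scanning imager after 48 hr compound exposure at 37 C; re-replication scored as increased number of nuclei with elevated intensity.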
Vif-APOBEC3F blk: inhibitors of Vif-A3F interaction; HeLa A3F-eYFP + Vif (tagged APOBEC3F with the HIV-1 protein that degrades it), YFP fluorescence increase; Potency, µM (series often up to 46.1 µM), without a hit: at the highest dose activity, negative = active; actives 0.2% (n = 390,000); AID 602313; also: potency is read from the fitted curve at half-maximal effect; % of control where 0% means no effect; nearly all actives have a fitted effect of over 65% in size
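Fluorescence increase (Ex 488/Em 500-530) after overnight compound treatment at 37 deg C flags inhibition of Vif-driven A3F-eYFP loss in stable HeLa A3F-eYFP/Vif cells seeded overnight beforehand.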
Starred values were filed as active, the others as inactive. Most compounds without a hit are left out; they make up all but 6.9% or so of the library. Unless noted, calls follow the shape of the dose curve; as a rule, active = well fitted curve in the direction sought with a large enough effect; inconclusive = small, poorly fitted or top-dose-only effect, or another doubt; inactive = no such curve, though single readings can be large; an effect the other way counts as inactive or inconclusive.

Screening CC(=O)C1=CCC(c2cccc(Cl)c2)N(S(=O)(=O)c2ccc(C)cc2)C1 (centres undefined) returned Vif-APOBEC3G blk -17.4% and IL1B secr inh -85.1*.
`Cn1c2ccccc2c(=O)c2cc(C#Cc3cccc(N)c3)ccc21` gave Vif-APOBEC3G blk 0.1%, IL1B secr inh -2.4, MCF10A rerep inconclusive, Giardia kill -18.3, SW480 rerep 3.1% and Vif-APOBEC3F blk 1.7%.
`Cc1cc(C)n(CC(O)Cn2c3ccccc3c3ccccc32)n1` (centres undefined) gave Vif-APOBEC3G blk -0.1%, IL1B secr inh -18.3, MCF10A rerep inconclusive, Giardia kill -5.2, SW480 rerep 5.8% and Vif-APOBEC3F blk 2.4%.
For Cc1nn(-c2ccc3ccccc3c2)c(=O)c2ccccc12 the results were Vif-APOBEC3G blk -6.7%, IL1B secr inh 44.4, MCF10A rerep 23.8%, Giardia kill -12.5, SW480 rerep 10.8% and Vif-APOBEC3F blk -2.0%.
`O=C(Nc1nnc(-c2ccccc2Cl)o1)c1ccc(S(=O)(=O)N2CCCCCC2)cc1` gave Vif-APOBEC3G blk 7.7%, IL1B secr inh 42.8, MCF10A rerep 3.98µM*, Giardia kill -4.9, SW480 rerep inconclusive and Vif-APOBEC3F blk 3.2%.
N#Cc1nc(Cc2ccccc2)oc1NCCCn1ccnc1 was read as Vif-APOBEC3G blk -0.3%, IL1B secr inh 16.1, MCF10A rerep inconclusive, Giardia kill 7.5, SW480 rerep 16.4µM* and Vif-APOBEC3F blk -2.1%.
For COc1ccc(Cn2c(-c3ccc(Br)cc3)c[n+]3ccccc23)cc1 the results were Vif-APOBEC3G blk 3.2%, IL1B secr inh -61.1*, MCF10A rerep 19.4%, Giardia kill -4.1, SW480 rerep -5.0% and Vif-APOBEC3F blk -3.3%.
O=C(C[n+]1ccncc1)c1cccc([N+](=O)[O-])c1 was read as Vif-APOBEC3G blk 1.8%.
`Cc1ccc(S(=O)(=O)Nc2ccc(C(=O)N3CCCC3)cc2)cc1` gave Vif-APOBEC3G blk 1.2%, IL1B secr inh inactive, MCF10A rerep -32.9%, Giardia kill -13.0, SW480 rerep -6.9% and Vif-APOBEC3F blk 2.9%.
Screening O=[N+]([O-])c1cc(C(F)(F)F)cc([N+](=O)[O-])c1NCCNC(=S)Nc1ccc(Cl)c(Cl)c1 returned Vif-APOBEC3G blk 3.3%, IL1B secr inh -80.5*, MCF10A rerep inconclusive, Giardia kill 27.1, SW480 rerep -0.3% and Vif-APOBEC3F blk -9.7%.
CC(=O)NCC1CCCN(Cc2cn(-c3ccccc3F)nc2-c2cc(C)sc2C)C1 (centres undefined) was read as Vif-APOBEC3G blk 2.0%, IL1B secr inh -56.4*, MCF10A rerep 14.6%, Giardia kill 27.1, SW480 rerep -14.1% and Vif-APOBEC3F blk -14.9%.
`O=C(CN1C(=O)c2ccccc2C1=O)NC1CCCCCC1` gave Vif-APOBEC3G blk 0.4%, IL1B secr inh 2.8, MCF10A rerep -1.5%, Giardia kill -13.7, SW480 rerep -2.4% and Vif-APOBEC3F blk -1.9%.
For O=C(O)CCCC(=O)N1CC(=O)Nc2ccccc21 the results were Vif-APOBEC3G blk -0.6%, IL1B secr inh 38.0, MCF10A rerep -5.3%, Giardia kill 19.2, SW480 rerep -8.4% and Vif-APOBEC3F blk -1.4%.
CN(C)S(=O)(=O)N1CCC(CO)(Cc2cccc(C(F)(F)F)c2)CC1 was read as Vif-APOBEC3G blk 0.0%, IL1B secr inh -3.5, MCF10A rerep 12.1%, Giardia kill 12.8, SW480 rerep -0.9% and Vif-APOBEC3F blk 11.2%.
For CCN(Cc1ccccc1)C(=O)Cn1c(=O)n(-c2ccc(F)c(Cl)c2)c(=O)c2sc3ccccc3c21 the results were Vif-APOBEC3G blk 2.4% and Vif-APOBEC3F blk -1.1%.
For O=C(NC(c1ccccc1)c1c(O)ccc2ccccc12)c1ccccc1Cl (centres undefined) the results were Vif-APOBEC3G blk -2.0%, IL1B secr inh inconclusive, MCF10A rerep 23.1µM*, Giardia kill -14.4, SW480 rerep inconclusive and Vif-APOBEC3F blk -28.9%.
For CCCCNC(=O)c1cc2n(n1)C(C(F)(F)F)CC(c1ccccc1)N2 (centres undefined) the results were Vif-APOBEC3G blk 1.0%, IL1B secr inh -9.4, MCF10A rerep inconclusive, Giardia kill 9.9, SW480 rerep -10.1% and Vif-APOBEC3F blk -4.3%.
COc1ccc(-c2nc(C)c(CCNC(=O)C(=O)Nc3cccc(F)c3)s2)cc1OC was read as Vif-APOBEC3G blk -1.9% and Vif-APOBEC3F blk -1.3%.
CN1CCN(CCCNC(=O)c2ccc(/C=C3\Oc4ccccc4N(Cc4ccccc4F)C3=O)cc2)CC1 was read as Vif-APOBEC3G blk inconclusive, IL1B secr inh 61.4, MCF10A rerep 9.2µM*, Giardia kill 25.4, SW480 rerep 6.51µM* and Vif-APOBEC3F blk -8.3%.
Screening CC(=O)[C@@]1(O)C(C)CC2C3C=C(C)C4=Cc5c(cnn5-c5ccccc5)C[C@]4(C)C3C(O)C[C@@]21C (some centres undefined) returned Vif-APOBEC3G blk 2.4%, IL1B secr inh -90.6*, MCF10A rerep 14.6µM*, Giardia kill 16.8, SW480 rerep 8.2µM* and Vif-APOBEC3F blk 9.4%.
Screening CCOC(=O)CNC(c1ccccc1)c1cc(Br)ccc1NC(=O)CCN1CCOCC1 (centres undefined) returned Vif-APOBEC3G blk -22.4%, IL1B secr inh inconclusive, MCF10A rerep 10.3µM*, Giardia kill -25.3, SW480 rerep 106.6% and Vif-APOBEC3F blk 0.5%.
N=C1S/C(=C\c2cccc3ccccc23)C(=O)N1c1ccc(F)cc1 was read as Vif-APOBEC3G blk inconclusive, IL1B secr inh -24.6, MCF10A rerep inconclusive, Giardia kill -10.0, SW480 rerep 18.4µM* and Vif-APOBEC3F blk inconclusive.
For COc1ccc(-c2cc(=O)oc3cc(O)ccc23)cc1 the results were Vif-APOBEC3G blk -0.5%, IL1B secr inh 17.1, MCF10A rerep 7.2%, Giardia kill 8.2, SW480 rerep inconclusive and Vif-APOBEC3F blk 3.3%.
`COC(=O)c1ccc(-c2ccco2)n1Cc1nc(-c2ccc(OC)c(OC)c2)oc1C` gave Vif-APOBEC3G blk -0.6%, IL1B secr inh inconclusive, MCF10A rerep 18.4µM*, Giardia kill -4.1, SW480 rerep 14.7% and Vif-APOBEC3F blk -6.5%.
Screening CCOc1ccc(C(=O)c2cn(Cc3ccccc3)c3c(F)cc(F)cc3c2=O)cc1 returned Vif-APOBEC3G blk -2.1% and Vif-APOBEC3F blk 0.2%.
Screening O=S(=O)(NCc1nc2cccnc2n1Cc1ccccc1Cl)c1ccc2c(c1)CCCC2 returned Vif-APOBEC3G blk 1.5% and Vif-APOBEC3F blk 1.6%.
`CC1CCCCN1C(=O)CSc1nc2ccccc2nc1Cc1ccccc1` (centres undefined) gave Vif-APOBEC3G blk 3.3% and Vif-APOBEC3F blk -13.1%.
CC1=CC(C)=Nc2ccccc2N1 was read as Vif-APOBEC3G blk 0.0%, IL1B secr inh 35.1, MCF10A rerep 20.6µM*, Giardia kill 3.1, SW480 rerep -9.6% and Vif-APOBEC3F blk -0.7%.
`O=Cc1ccnc(-c2ccc(OC(=O)c3ccco3)cc2)n1` gave Vif-APOBEC3G blk -2.8%, IL1B secr inh -86.4*, MCF10A rerep 13.9%, Giardia kill -19.8, SW480 rerep -2.7% and Vif-APOBEC3F blk -53.9%.

Source: PubChem
